Test results taken from PubChem BioAssay AID1745857 (National Center for Advancing Translational Sciences (NCATS), 2022).
Hit rate of the full screen: of about 120,000 compounds, about 370 (0.31%) were called active. Another 4% or so got no clear call; they are omitted. Shown is part of a subset that was picked to be rich in actives. Where a call stands in place of a potency, no number is given. Unmarked numbers belong to inactive results. Calls come from the whole dose curve.

Assay: Primary qHTS Assay for Foot and Mouth Disease Virus Antivirals against NCGC Sytravon and CBC Compound Libraries: Renilla Luciferase Signal; note: nearly all actives have a fitted effect of over 55% in size
Conditions: FMDV replicon cells; series mostly up to 57.5 µM
Potency is the fitted concentration of half-maximal effect.

Row | SMILES | Potency | activity change, negative = inhibition
1 | Cc1c(C)[n+](=O)c2cc(F)c(F)cc2n1[O-] | inactive | –
2 | O=C(NCc1ccc2c(c1)CCN2C(=O)c1ccccc1)Nc1cc(F)ccc1F | 8.91 µM (active) | –
3 | CCC(Sc1nc2ncccc2[nH]1)C(=O)Nc1ccc(C)c(Cl)c1 (stereo not drawn) | inactive | –
4 | O=C(Cc1cnc(-c2ccccc2F)s1)Nc1nccs1 | inactive | –
5 | Cc1ccc(NS(=O)(=O)c2c(C)[nH]c(C)c2C(=O)N2CCCCC2)c(C)c1 | inactive | –
6 | CCCCCCCCCOc1ccc(C(=O)c2ccccc2)cc1 | inactive | –
7 | Cc1ccc(CC(=O)N(C)CC(=O)N(CC(C)C)c2c(N)n(CC(C)C)c(=O)[nH]c2=O)cc1C | inactive | –
8 | COCCn1c(C)cc(C(=O)CSc2nnc(-c3ccccc3OC)n2-c2ccc(Cl)cc2)c1C | – | -11.3% [at 1.06 µM]
9 | CS(=O)(=O)N(CC(=O)N1CCc2ccccc2C1)c1cc(C(F)(F)F)ccc1Cl | inactive | –
10 | O=C(O)c1ccc(CNCc2ccco2)cc1 | inactive | –
11 | CC1(C)CC(=O)C2=C(C1)N(Cc1ccccc1)C(CCC1CCCCC1)=NC2(C(F)(F)F)C(F)(F)F | inactive | –
12 | O=C(NC1CCCCC1)c1ccc2c(c1)N(Cc1ccc(Cl)cc1)C(=O)c1ccccc1S2=O (stereo not drawn) | inactive | –
13 | COCCNC(=O)COc1cc(O)c2c(=O)cc(-c3ccccc3)oc2c1 | inactive | –
14 | Cc1cc(C(C)(C)C)cc(C)c1CCNC(=O)c1ccc(NC(=O)CC#N)cc1 | – | -11.7% [at 1.06 µM]
15 | Cc1cccc(OCCn2cc(S(=O)(=O)N3CCCC3)ccc2=O)c1 | inactive | –
16 | COc1ccc(C)cc1NC(=O)c1ccc2c(c1)NC(=O)CS2 | inactive | –
17 | COc1ccccc1N1CCN(C(CNC(=O)C(=O)NCc2ccc(C)cc2)c2cccnc2)CC1 (stereo not drawn) | 7.08 µM (active) | –
18 | CC(C)Sc1c(C(C)C)cnc2c1c(=O)n(C)c(=O)n2C | inactive | –
19 | O=C(CC1(O)C(=O)N(CN2CCOCC2)c2ccccc21)c1ccc2ccccc2c1 (stereo not drawn) | inactive | –
20 | CC(C)COc1ccc(/C=C(\C#N)C(=O)Nc2ccccc2C(=O)O)cc1 | inactive | –
21 | CC(=O)Nc1ccc2oc(-c3cncc(Br)c3)nc2c1 | inactive | –
22 | O=C1CCSc2c1cccc2C(=O)NCc1ccccc1Cl | inactive | –

Row | SMILES | Potency | activity change, negative = inhibition
23 | COc1cc(CNC(=O)C(C)Oc2ccccc2)ccn1 (stereo not drawn) | inactive | –
24 | CCOc1ccc(CCNC(=O)C(C)n2nc(C)n3c(cc4sccc43)c2=O)cc1OCC (stereo not drawn) | inactive | –
25 | COc1ccc(-c2c(C)c3ccc(OS(C)(=O)=O)cc3oc2=O)cc1 | 15.8 µM (active) | –
26 | Cc1ccc(NC(=O)Cn2cc(/C=C3\NC(=O)NC3=O)c3ccccc32)cc1 | inactive | –
27 | COc1cccc(CNC(=O)N2CCN(Cc3ccc(Br)s3)CC2)c1 | inactive | –
28 | CC(C)NC(=O)CN1CCCN(C(=O)c2cc3ccccc3n2C)CC1 | inactive | –
29 | O=C(NC(Cc1cccc(F)c1)c1cccc(F)c1)C1CCOCC1 (stereo not drawn) | inactive | –
30 | COc1ccc(S(=O)(=O)N2CCC(C(=O)NCc3cccnc3)CC2)cc1 | inactive | –
31 | CCC(C)NC(=O)CSc1ncc(-c2cccc(Br)c2)o1 (stereo not drawn) | inactive | –
32 | c1ccc(N2CCN(c3nc(N4CCCCC4)nc4nccnc34)CC2)cc1 | inactive | –
33 | Cc1ccc(N/N=C/C=C/c2ccccc2)cc1Cl | inactive | –
34 | CC(/C=N/NC(=O)c1ccc(C)cc1)=C\c1ccccc1 | inactive | –
35 | O=C(NCc1ccc2c(c1)CCN2C(=O)c1ccccc1)c1ccccc1 | inactive | –
36 | O=C(NCCOc1ccccc1F)c1n[nH]c(=O)c2ccccc12 | inactive | –
37 | CCn1c(C)cc(C(=O)Cn2nc(C)c(C)c(C#N)c2=O)c1C | inactive | –
38 | O=C(Nc1ccccc1)C1=C(Nc2ccc(F)cc2F)c2ccccc2S1(=O)=O | inactive | –
39 | Cc1c(-c2nsc(NC(=O)c3cccc(Cl)c3)n2)nnn1-c1ccccc1C(F)(F)F | 12.6 µM (active) | –
40 | Cc1ccc(NCc2cc3ccc(C)cc3[nH]c2=O)c(C)c1 | inactive | –
41 | CCc1ccc(/C=C(\C#N)C(=O)NC2CC2)s1 | inactive | –
42 | COCCn1c(SCc2cc(C)ccc2OC)nnc1-c1ccccc1 | inactive | –
43 | COC(=O)c1ccc(Cl)cc1NC(=O)Cn1c(=O)n(Cc2ccc(F)cc2)c(=O)c2ccccc21 | inactive | –
44 | O=C(COc1ncnc2ccccc12)Nc1ccccc1Cl | inactive | –

Row | SMILES | Potency | activity change, negative = inhibition
45 | Cc1cccc(NC(=O)c2cccc3ncccc23)c1 | inactive | –
46 | Cc1ccc(CCC(=O)Nc2ccc(C)c(C)c2)s1 | inactive | –
47 | COC1CC(OC2CCC3(C=O)[C@H]4CCC5(C)C(C6=CC(=O)OC6)CCC5(O)[C@@H]4CCC3(O)C2)OC(C)C1O (stereo partly drawn) | 0.398 µM (active) | –
48 | CC(Oc1ccc(C#N)cc1)C(=O)NC(C1CC1)C1CC1 (stereo not drawn) | inactive | –
49 | CN(Cc1ccc2c(c1)OCCO2)CC(O)COc1ccccc1C(C)(C)C (stereo not drawn) | inactive | –
50 | O=C(CCC(=O)c1ccc(Cl)cc1)OCc1ccc(Cl)cc1Cl | inactive | –
51 | COc1ccc(C2CC(=O)Nc3c2c(=O)nc2c(C)cccn32)cc1OC (stereo not drawn) | inactive | –
52 | CCOC(=O)c1ccccc1NC(=O)COC(=O)c1ccc2c(c1)NC(=O)C(C)S2 (stereo not drawn) | inactive | –
53 | Cc1ccccc1NS(=O)(=O)c1ccc(C(=O)N(C)CC(=O)Nc2cccc3ccccc23)cc1 | inactive | –
54 | CCc1nnsc1C(=O)NC(C)c1cccc(OC(C)C)c1 (stereo not drawn) | inactive | –
55 | CCc1cccc(NC(=O)c2ccc3c(c2)NC(=O)CS3)c1 | inactive | –
56 | COc1ccc(CNC(=O)NCc2noc3ccc(C)cc23)cc1 | inactive | –
57 | CN(C)S(=O)(=O)c1cccc(C(=O)Nc2cccc(Oc3ccccc3)c2)c1 | inactive | –
58 | O=C(CC(=O)c1ccc(F)cc1)c1ccc(F)cc1 | inactive | –
59 | Fc1ccc(Oc2ccc(CNc3ncccn3)cn2)cc1 | inactive | –
60 | Cc1cc2nc(/N=C(\N)NC(=O)Cc3ccccc3)nc(C)c2cc1C | inactive | –
61 | COc1cc(CNC(=O)Cc2ccc(OC)c(OC)c2)ccn1 | inactive | –
62 | Cc1ccc(C(=O)O)cc1S(N)(=O)=O | inactive | –
63 | CCC(C)NCCC(c1ccccc1)c1ccc(C)c(C)c1O (stereo not drawn) | inactive | –
64 | COc1ccc(/C=C/c2ccc3cccc(O)c3n2)cc1OC | inactive | –
65 | Cc1ccc(-c2csc3c2NC(=O)CC3c2ccc(C)cc2)cc1 (stereo not drawn) | inactive | –
66 | CC(C)(C)C(=O)NCCCC(=O)NCCc1ccccc1 | inactive | –

Row | SMILES | Potency | activity change, negative = inhibition
67 | CCOc1cccc2c(C)nc(Nc3nc(CSc4ccc(C)cc4)cc(=O)[nH]3)nc12 | inactive | –
68 | CCCCn1c(=O)[nH]c(=O)c2c1nc(CSc1n[nH]c(C)n1)n2CC | inactive | –
69 | CN(C)C(CNC(=O)Cc1n[nH]c(=O)c2ccccc12)Cc1ccccc1 (stereo not drawn) | inactive | –
70 | Cn1c(=O)c2c(ncn2CC(=O)NCCc2cccc(F)c2)n(C)c1=O | inactive | –
71 | CCc1cc(C(=O)N2CCN(c3ccccc3OC)CC2)no1 | inactive | –
72 | COc1cccc(CNC(=O)C2CCC(CNS(=O)(=O)c3cccs3)CC2)c1 (stereo not drawn) | inactive | –
73 | COc1ccc(OC)c(CNC(=O)c2scnc2C)c1 | inactive | –
74 | COc1c(C)cccc1C(=O)Nc1cccc2ncccc12 | inactive | –
75 | CCN(CC)CCCNC(=O)C(=O)Nc1cccc2[nH]ccc12 | inactive | –
76 | CC1CCc2sc(N)c(C#N)c2C1 (stereo not drawn) | inactive | –
77 | O=S1(=O)c2ccc(N3CCN(Cc4ccccc4F)CC3)cc2Oc2ccccc2CN1Cc1cn(Cc2ccc(Cl)cc2)nn1 | inactive | –
78 | COc1ccc(OC)c(C(O)c2nc3ccccc3n2C)c1 (stereo not drawn) | inactive | –
79 | Cc1cc(C)cc(Nc2nc(NCc3ccco3)nc3c2cnn3-c2ccccc2)c1 | inactive | –
80 | CC(CCN1CCC(C(O)(c2ccccc2)c2ccccc2)CC1)Oc1ccc([N+](=O)[O-])cc1Cl (stereo not drawn) | inactive | –
81 | CC(C)c1ccc2oc(=O)cc(CN3CCN(Cc4ccccc4)CC3)c2c1 | inactive | –
82 | COc1ccc(CSc2nnc(C3CC3)n2C2CC2)cc1F | inactive | –
83 | CCOc1ccc(NC(=O)CCc2ncc(-c3ccccc3F)o2)cc1 | inactive | –
84 | O=C(CCc1ncc(-c2ccc(F)cc2)o1)NCC(c1ccccc1)N1CCCC1 (stereo not drawn) | inactive | –
85 | CC1CC1C(=O)Nc1ccc2c(c1)CCC2 (stereo not drawn) | inactive | –
86 | CCCOc1ccc(NC(=O)COc2cccc(C)c2C)c2cccnc12 | inactive | –
87 | NS(=O)(=O)c1ccc(NC(=O)COc2ncnc3ccc(Br)cc23)cc1 | inactive | –
88 | Cc1nn(Cc2ccc(F)cc2)c(C)c1NC(=O)c1noc2c1CCc1ccccc1-2 | inactive | –

Row | SMILES | Potency | activity change, negative = inhibition
89 | COc1ccccc1NC(=O)C(=O)NCC(c1cccnc1)N1CCN(c2ccccc2F)CC1 (stereo not drawn) | inactive | –
90 | COc1ccc(NC(C)=O)cc1NC(=O)/C=C/c1nc2ccccc2o1 | inactive | –
91 | C[C@@H](C(=O)N1CCN(c2ccccc2)CC1)n1cnc2ccccc2c1=O | inactive | –
92 | CCCCS(=O)C1CCCCC1OC(=O)c1ccccc1 (stereo not drawn) | inactive | –
93 | CCCC(=O)Nc1nc2ccc(CCC(=O)NCc3cc(Br)ccc3OC)cc2s1 | inactive | –
94 | Cc1ccccc1Cn1nc(C)c(NC(=O)c2cc(-c3ccc(F)cc3)on2)c1C | inactive | –
95 | O=C(Cc1c[nH]c2ccccc12)N1CCN(C(=O)c2ccccc2)CC1 | inactive | –
96 | CCCCn1c(=O)[nH]c(=O)c2c1nc(CSc1nnc(-c3ccco3)n1C)n2CC | inactive | –
97 | COC(=O)CNC(=O)c1cc2occc2n1Cc1ccccc1 | inactive | –
98 | Brc1ccc(/C=N/Nc2nc3ccccc3c3ccccc23)cc1 | inactive | –
99 | CCOC(=O)CN1C(C(=O)c2ccccc2)=C(OC(=O)CC)c2ccccc2S1(=O)=O | inactive | –
100 | Cc1ccc(C)c(N2CCN(C(=O)C3CCC(CNS(=O)(=O)c4cccs4)CC3)CC2)c1 (stereo not drawn) | 31.6 µM (active) | –
101 | Cc1cccc2nc(-c3ccc(N4CCOCC4)cc3)c(Nc3ccc4c(c3)OCCO4)n12 | inactive | –
102 | CCN1C(=O)c2ccccc2S(=O)c2ccc(C(=O)NCc3ccc(F)cc3)cc21 (stereo not drawn) | inactive | –
103 | Cc1cc2oc(=O)cc(CN3CCN(c4ccccc4)CC3)c2cc1O | inactive | –
104 | O=C(CNS(=O)(=O)c1cccs1)N1CCN(c2ccccc2Cl)CC1 | inactive | –
105 | COc1ccc(Br)cc1COc1ccc(C#N)cc1 | inactive | –
106 | CCOc1ccccc1OCC(=O)Nc1cccc2ncccc12 | 8.91 µM (active) | –
107 | CC(=O)Nc1ccc(NC(=O)COC(=O)c2oc3ccccc3c2C)cc1 | inactive | –
108 | Cc1ccccc1Nc1nc(-c2ccc([N+](=O)[O-])cc2)nc2ccccc12 | inactive | –
